Laboratory results taken from PMC4336329 (PLoS ONE, 2015).
Hit rate of the full screen: of about 310,000 compounds, about 14,000 (4.5%) showed an effect of 50% or more. Effects have a minus sign here. Shown is part of a subset that was picked to be rich in strong results.

What follows are molecules tested against human ether-à-go-go-related gene (hERG) potassium channel (human, UniProt Q12809) (assay: primary screen, population patch clamp on CHO cells stably expressing hERG; higher = less effect of the substance).
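Note: peak tail current of the secondary pulse compared with the same well before compound.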

human ether-à-go-go-related gene (hERG) potassium channel, sequence (Q12809 whole entry, looked up): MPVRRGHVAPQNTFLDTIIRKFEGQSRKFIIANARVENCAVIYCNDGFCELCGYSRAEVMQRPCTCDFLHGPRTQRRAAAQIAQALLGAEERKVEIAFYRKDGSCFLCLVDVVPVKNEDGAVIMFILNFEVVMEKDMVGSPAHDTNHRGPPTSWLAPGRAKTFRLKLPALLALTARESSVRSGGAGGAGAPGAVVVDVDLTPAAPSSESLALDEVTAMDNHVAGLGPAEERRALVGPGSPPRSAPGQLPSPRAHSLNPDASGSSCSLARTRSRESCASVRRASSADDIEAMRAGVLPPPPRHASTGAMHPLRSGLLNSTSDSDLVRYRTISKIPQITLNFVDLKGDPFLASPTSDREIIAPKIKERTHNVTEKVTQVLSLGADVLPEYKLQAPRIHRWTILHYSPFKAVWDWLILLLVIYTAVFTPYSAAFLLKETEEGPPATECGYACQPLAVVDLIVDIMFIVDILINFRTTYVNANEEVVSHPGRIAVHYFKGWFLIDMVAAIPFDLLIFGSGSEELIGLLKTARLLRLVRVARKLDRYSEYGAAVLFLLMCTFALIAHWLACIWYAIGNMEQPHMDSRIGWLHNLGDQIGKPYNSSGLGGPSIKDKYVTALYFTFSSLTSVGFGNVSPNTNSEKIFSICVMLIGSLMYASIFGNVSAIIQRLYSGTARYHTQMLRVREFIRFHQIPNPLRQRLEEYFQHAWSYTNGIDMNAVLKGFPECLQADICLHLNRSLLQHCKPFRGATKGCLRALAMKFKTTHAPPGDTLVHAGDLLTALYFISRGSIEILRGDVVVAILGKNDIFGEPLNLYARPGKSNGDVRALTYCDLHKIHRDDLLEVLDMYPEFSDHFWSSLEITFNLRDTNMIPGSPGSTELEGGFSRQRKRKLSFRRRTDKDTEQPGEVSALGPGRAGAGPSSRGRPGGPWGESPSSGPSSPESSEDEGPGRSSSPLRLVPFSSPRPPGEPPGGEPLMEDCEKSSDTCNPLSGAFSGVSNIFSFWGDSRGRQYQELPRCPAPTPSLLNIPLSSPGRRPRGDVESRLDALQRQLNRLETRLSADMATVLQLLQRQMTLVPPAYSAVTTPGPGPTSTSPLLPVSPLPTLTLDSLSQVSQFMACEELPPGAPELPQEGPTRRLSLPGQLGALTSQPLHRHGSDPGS

Structure (SMILES) | hERG current change (%, negative = inhibition) at 10uM [%]
O=c1c2ccccc2nnn1Cc1ccc(Br)cc1 | 8.66
COc1ccc2cc3cc(C(=O)NCCCN4CCC(C)CC4)oc3nc2c1 | -58.5
N#CCCN(C(=O)COC(=O)CNC(=O)C12CC3CC(CC(C3)C1)C2)c1ccccc1 | -23.5
COc1ccc(CCNC(=O)COc2ncnc3ccccc23)cc1OC | 16.3
c1ccc(-c2nc(CSc3n[nH]c(-c4cccs4)n3)cs2)cc1 | -15.1
Cc1ccc(C(=O)N/C(=C\c2cccs2)C(=O)NCCCN2CCOCC2)cc1 | -61.4
CN(C)c1nc(NCc2ccccc2)nc(SCC(N)=O)n1 | 7.76
CC1c2ccccc2SC(CCCN(C)C)c2ccccc21.O=C(O)/C=C\C(=O)O (centres unmarked) | -19.2
N/C(=N\[N+](=O)[O-])N1CCN(C(=O)OC2CCCC2)CC1 | 19.4
O=C(NCc1ccco1)/C(=C/C=C/c1ccccc1)NC(=O)c1ccco1 | -36.4
Cc1ccc(Cl)c(OCC(=O)NC2CCN(Cc3ccccc3)CC2)c1 | -115
CC(=O)c1c(-c2ccc(C)cc2)nc2c3ccccc3ccn12 | 10.2
Cc1ccc(C(=O)N/C(=C\c2cn(S(=O)(=O)N(C)C)c3ccccc23)C(=O)NCCCN2CCOCC2)cc1 | -18.7
COc1ccccc1C(c1nnnn1Cc1ccccc1)N1CCN(c2nc3ccccc3s2)CC1.Cl (centres unmarked) | 23.1
CC(C)C(=O)N1CCN(c2ccccc2NC(=O)c2ccc(C#N)cc2F)CC1 | -72.2
COC(=O)c1cccc(Nc2cc(C)nc(-c3ccccc3O)n2)c1 | 10.2
COC(=O)c1ccc(NC(=O)CN2CCN(CCO)CC2)cc1.Cl | -5.29
O=CN1CC(=O)N(c2ccccc2)c2c([nH]c3ccccc23)C1 | -23.2
CCN(CC)CCN(C(=O)c1ccc(C(C)=O)cc1)c1nc2ccc(Cl)cc2s1.Cl | -30.2
O=C(Nc1ccc2c(c1)OCO2)c1ccc(COc2ccc3c(c2)CCC3)o1 | 5.22
O=C1c2cccc3cc([N+](=O)[O-])cc(c23)C(=O)N1CC1CCCO1 (centres unmarked) | -8.56
CCCCC(c1nnnn1C(C)C)N1CCN(C(=O)c2ccco2)CC1.Cl (centres unmarked) | -18.9
Cc1cnc(=O)[nH]c1SCc1cccc([N+](=O)[O-])c1 | 2.35

Structure (SMILES) | hERG current change (%, negative = inhibition) at 10uM [%]
O=S(=O)(c1cccs1)N1CCN(CC(O)COC2CCCc3ccccc32)CC1 (centres unmarked) | -25.1
O=C(O)C(=O)O.c1ccc(-c2ccc(OCCCNC3CCCC3)cc2)cc1 | -86.1
O=C(CO/N=C/c1ccc(OC(F)F)cc1)NC1CCCCC1 | -8.59
CC(C)n1c(SCC(=O)N2CCCC2)nc2c1c(=O)n(C)c(=O)n2C | -5.03
CCOC(=O)C1CCN(Cc2ccc(Cl)c(Cl)c2)CC1 | -5.6
CCOc1ccccc1N(C)C(=O)CCS(=O)(=O)c1ccc2c(c1)NC(=O)CO2 | 5.58
O=C(COc1cccc2c1CCN(Cc1ccc(Br)cc1)C2=O)N1CCOCC1 | -58.4
CN(C)S(=O)(=O)c1ccc(C(=O)NCc2nc3ccccc3s2)cc1 | 1.24
O=C(c1ccc2c(c1)OCO2)C1CCCN(Cc2cn[nH]c2-c2cccc(F)c2)C1 (centres unmarked) | -78.1
COc1cccc(N2CCN(C(=O)CCc3nnc4ccc(N5CCCC5)nn34)CC2)c1 | -28.7
Cc1ccc2nc(C)cc(Nc3ccc4c(c3)OCCO4)c2c1.Cl | -58.2
CC(C)C(=O)Nc1cccc(NC(=O)c2cccc(F)c2)c1 | 5.16
COc1ccc(-n2c(/C=C/c3ccc(O)cc3)nc3ccccc3c2=O)cc1 | -21.6
CCOC(=O)/C(C#N)=C/c1cccc(C)c1 | 12.6
O=C(NC1CCN(Cc2ccccc2)CC1)c1cn(-c2ccccc2)nc1-c1cccnc1 | -68
CNC(=O)C(C)c1ncc(C(F)(F)F)cc1Cl (centres unmarked) | 17.6
COc1cc(O)c(C(CCN2CCOCC2)c2ccc(N(C)C)cc2)c(OC)c1 (centres unmarked) | 7.96
Cl.O=C(CCN1Cc2ccccc2C1)c1ccc2c(c1)OCCO2 | -8.74
O=C(N/N=C/C=C/c1ccccc1)c1n[nH]c2c1CCC2 | 9.22
O=S(=O)(O)c1ccc(N=NNc2ccc(Br)cc2)cc1 | 30.7
COc1cc(C(=O)Nc2nc3ccccc3[nH]2)ccc1OC(F)F | 18
CCn1c(SCC(=O)C(C)(C)C)nnc1-c1cccnc1 | -0.363
CCOC(=O)c1ccc(N2Cc3ccccc3C2=NC(=O)c2cccc([N+](=O)[O-])c2)cc1 | 10.7

Structure (SMILES) | hERG current change (%, negative = inhibition) at 10uM [%]
FC(F)(F)c1cccc(CNC2c3ccccc3-c3ccccc32)c1.O=C(O)C(=O)O | 20.4
O=C(C1=NN[C@@H]2C(=O)N(Cc3ccccc3)C(=O)[C@H]12)c1ccc(F)cc1 | 7.44
Cc1ccc2nc(SCC(=O)Nc3cccc4ccccc34)nc(=O)n2c1 | -14
COc1ccc(N2CCN(C(=O)Cn3ncc4c([nH]c5ccccc54)c3=O)CC2)cc1 | 9.02
O=C(CCCn1c(=O)c2sccc2n(Cc2ccc(F)cc2)c1=O)NCc1ccco1 | -30.2
O=C(Nc1cccc(S(=O)(=O)N2CCCC2)c1)c1cccc(S(=O)(=O)N2CCOCC2)c1 | -15.5
Cc1cc(OC(C)C(=O)NCCCn2ccnc2)c2c(C)cc(=O)oc2c1 (centres unmarked) | -15.4
O=C(NCC1CCCO1)c1cccc(Oc2ccc([N+](=O)[O-])cc2)c1 (centres unmarked) | -73.7
Cc1ccc(N(CC(O)CN2CCOCC2)S(=O)(=O)c2ccc([N+](=O)[O-])cc2)cc1 (centres unmarked) | -65.2
CCOc1cc(N2CCOCC2)c(OCC)cc1NC(=O)CSc1n[nH]c(N)n1 | 38.2
CCN(CC)C1=CC(=[N+]2CCCC2)CC(C)(C)C1.[I-] | -4.08
O=C(N/N=C/c1cccnc1)c1ccccc1OCc1ccc(Cl)cc1 | -38.4
COc1ccc(C)cc1Nc1n[n+](-c2ccccc2)c(-c2ccc(NC(C)=O)cc2)s1.[Cl-] | 12.8
CCCC(=O)N(CCc1ccc(OC)cc1)Cc1nc2ccccc2c(=O)[nH]1 | -8.61
O=C(NC(=S)NNS(=O)(=O)c1ccc(Cl)cc1)c1cccnc1 | 18.6
Cc1ccc(NC(=O)Cc2c[nH]c3ccccc23)cc1S(=O)(=O)N1CCCCCC1 | 14.1
CC(=O)c1ccc(OCC(=O)N(C)CC(=O)Nc2ccc(N3CCOCC3)cc2)cc1 | 9.61
CSCC(=O)N1CCCC(CNC(=O)c2ccc(-c3ccccc3)cc2)C1 (centres unmarked) | -28.5
Cc1cc(OCC(=O)NCc2ccncc2)c2c3c(c(=O)oc2c1)CCC3 | -10.3
COc1ccc(OC)c(-c2nn(-c3ccccc3)cc2C(=O)NCC(c2cccs2)N2CCOCC2)c1 (centres unmarked) | -30.2
O=C(Nc1cc(-c2nn(CC(=O)N3CCCCC3)c(=O)c3ccccc23)ccc1N1CCOCC1)c1ccc(Cl)cc1 | -52.6
Cc1occc1C(=O)N1CCN(C(=O)C2CCCO2)CC1 (centres unmarked) | -12.2
Cc1csc2nc(COC(=O)c3ccc(Cl)c([N+](=O)[O-])c3)cc(=O)n12 | -63.1

Structure (SMILES) | hERG current change (%, negative = inhibition) at 10uM [%]
CN1CCN(C(=O)/C=C/c2ccc(C#N)cc2)CC1 | -54.3
CC(C)(C)n1nnnc1SCC(=O)Nc1nn(-c2ccccc2)nc1C(N)=O | 9.33
O=C(Cc1ccccc1)NCCS(=O)(=O)N1CCN(c2cccc(Cl)c2)CC1 | -82.8
COc1ccc(-n2c(SCC(=O)Nc3nccs3)nnc2-c2ccoc2C)cc1 | -80
O=C(Nc1cccc2ccccc12)c1cccc([N+](=O)[O-])c1 | 11.6
CN(Cc1ccccc1)C(=O)c1[nH]cnc1C(=O)NCc1ccc(CNC(=O)OC(C)(C)C)cc1 | -6.68
O=C(NN1CCOCC1)c1sc2cccc(F)c2c1Cl | 9.93
CCN(CC)S(=O)(=O)c1ccc(C)c(NC(=S)N2CCN(C/C=C/c3ccccc3)CC2)c1 | -2.74
CCCCNC(=O)CCC(=O)N1CCN(C(c2ccccc2)c2ccccc2)CC1.Cl | -7.34
Cc1ccc(NC(=O)c2nc[nH]c2C(=O)N2CCc3ccccc3C2)cc1 | 18.8
O=C(COc1ccc(-n2cnnn2)cc1)Nc1ccc(F)c(F)c1F | 5.48
C/C=C(/C)C(=O)OC1c2c(ccc3ccc(=O)oc23)OC(C)(C)C1OC(C)=O (centres unmarked) | -71.8
CC(=O)c1cccc(CN(C)CC2CCCN(CCc3ccccc3C)C2)c1 (centres unmarked) | -28.8
CC(C)c1ccc(NC(=O)C2CSC3(C)CCC(=O)N23)cc1 (centres unmarked) | 2.4
Cc1ccc2cccc(S(=O)(=O)N3CCN(c4cccc(Cl)c4)CC3)c2n1 | -2.91
Cc1ccc(-c2csc3ncnc(N4CCN(C)CC4)c23)cc1C | -18.7
Cc1ncc(CN2CCN(Cc3ccccc3)C(CCO)C2)s1 (centres unmarked) | 1.08
CCCn1c(CCC(=O)O)nc2cc(S(=O)(=O)N3CCCC3)ccc21 | 12.1
Cc1cc(C)c(NC(=O)NC(=O)c2ccc(F)cc2)c(C)n1 | -0.738
Cc1ccc(SCC(=O)NCc2ccco2)cc1 | 3.39
CN(C)c1ccc(NC(=O)N2CCOCC2)cc1 | -3.34
NC(=O)CN1CCN(Cc2ccc3c(c2)OCO3)CC1 | 30.6
Nc1ccc(SCCN2C(=O)c3ccccc3C2=O)cc1 | -1.22
